The target of assay [1] is Sphingosine kinase 1 (Homo sapiens) (UniProt Q9NYA1). To be noted: at 1 µM.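 Further: mean SPHK1 inhibition value reported from the GSK PKIS kinase panel screen.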
In assay [2] the target is T1, Sphingosine kinase 2 (Homo sapiens) (UniProt Q9NRA0).
T1 sequence (whole entry): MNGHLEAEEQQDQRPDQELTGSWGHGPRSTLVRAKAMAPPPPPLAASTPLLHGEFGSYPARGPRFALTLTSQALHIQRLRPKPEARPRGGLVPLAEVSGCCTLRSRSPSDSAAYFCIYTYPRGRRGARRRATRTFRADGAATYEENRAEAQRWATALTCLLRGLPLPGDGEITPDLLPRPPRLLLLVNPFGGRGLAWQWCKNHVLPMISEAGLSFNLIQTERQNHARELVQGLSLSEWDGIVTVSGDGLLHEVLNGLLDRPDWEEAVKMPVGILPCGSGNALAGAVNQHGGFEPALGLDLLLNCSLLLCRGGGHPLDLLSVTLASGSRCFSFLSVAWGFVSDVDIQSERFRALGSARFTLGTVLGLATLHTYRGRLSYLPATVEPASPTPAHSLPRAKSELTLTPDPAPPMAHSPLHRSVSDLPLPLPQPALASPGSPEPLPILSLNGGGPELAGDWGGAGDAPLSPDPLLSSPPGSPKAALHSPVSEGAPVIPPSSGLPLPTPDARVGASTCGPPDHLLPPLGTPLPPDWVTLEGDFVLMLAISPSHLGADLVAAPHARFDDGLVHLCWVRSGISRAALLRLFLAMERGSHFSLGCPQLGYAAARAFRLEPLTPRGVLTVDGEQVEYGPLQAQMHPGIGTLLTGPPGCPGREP
The following applies: at 0.1 µM.

The target of assay [3] is T1, Sphingosine kinase 2 (Homo sapiens). To be noted: at 1 µM.
In assay [4] the target is Casein kinase II subunit alpha (Homo sapiens) (UniProt P68400). To be noted: at 0.1 µM.
Assay [5] shares this target. To be noted: at 1 µM.
In assay [6] the target is T2, Inhibitor of nuclear factor kappa-B kinase subunit alpha (Homo sapiens) (UniProt O15111).
T2 sequence (whole entry): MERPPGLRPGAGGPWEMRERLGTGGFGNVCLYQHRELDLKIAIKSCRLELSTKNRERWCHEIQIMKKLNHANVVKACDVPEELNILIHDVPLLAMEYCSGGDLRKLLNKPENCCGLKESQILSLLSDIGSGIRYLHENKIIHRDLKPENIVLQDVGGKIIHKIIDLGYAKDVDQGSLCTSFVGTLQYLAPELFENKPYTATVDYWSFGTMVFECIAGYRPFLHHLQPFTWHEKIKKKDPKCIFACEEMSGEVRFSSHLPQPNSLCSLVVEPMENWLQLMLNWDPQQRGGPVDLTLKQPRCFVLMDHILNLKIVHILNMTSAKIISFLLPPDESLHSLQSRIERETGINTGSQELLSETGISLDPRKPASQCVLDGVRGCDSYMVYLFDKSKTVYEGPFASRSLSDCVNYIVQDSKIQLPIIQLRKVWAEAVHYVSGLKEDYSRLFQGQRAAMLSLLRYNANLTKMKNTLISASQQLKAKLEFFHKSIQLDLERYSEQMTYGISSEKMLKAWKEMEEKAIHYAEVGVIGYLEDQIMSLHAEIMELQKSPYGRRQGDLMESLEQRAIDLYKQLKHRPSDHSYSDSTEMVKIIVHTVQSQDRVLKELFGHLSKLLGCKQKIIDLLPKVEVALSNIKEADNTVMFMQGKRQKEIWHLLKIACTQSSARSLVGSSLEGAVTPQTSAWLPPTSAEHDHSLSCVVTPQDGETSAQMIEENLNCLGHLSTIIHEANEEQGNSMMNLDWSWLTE
To be noted: at 0.1 µM.

Assay [7] addresses T2, Inhibitor of nuclear factor kappa-B kinase subunit alpha (Homo sapiens). To be noted: at 1 µM.
For assay [8], the target named is T3, Inhibitor of nuclear factor kappa-B kinase subunit beta (Homo sapiens) (UniProt O14920).
T3 sequence (whole entry): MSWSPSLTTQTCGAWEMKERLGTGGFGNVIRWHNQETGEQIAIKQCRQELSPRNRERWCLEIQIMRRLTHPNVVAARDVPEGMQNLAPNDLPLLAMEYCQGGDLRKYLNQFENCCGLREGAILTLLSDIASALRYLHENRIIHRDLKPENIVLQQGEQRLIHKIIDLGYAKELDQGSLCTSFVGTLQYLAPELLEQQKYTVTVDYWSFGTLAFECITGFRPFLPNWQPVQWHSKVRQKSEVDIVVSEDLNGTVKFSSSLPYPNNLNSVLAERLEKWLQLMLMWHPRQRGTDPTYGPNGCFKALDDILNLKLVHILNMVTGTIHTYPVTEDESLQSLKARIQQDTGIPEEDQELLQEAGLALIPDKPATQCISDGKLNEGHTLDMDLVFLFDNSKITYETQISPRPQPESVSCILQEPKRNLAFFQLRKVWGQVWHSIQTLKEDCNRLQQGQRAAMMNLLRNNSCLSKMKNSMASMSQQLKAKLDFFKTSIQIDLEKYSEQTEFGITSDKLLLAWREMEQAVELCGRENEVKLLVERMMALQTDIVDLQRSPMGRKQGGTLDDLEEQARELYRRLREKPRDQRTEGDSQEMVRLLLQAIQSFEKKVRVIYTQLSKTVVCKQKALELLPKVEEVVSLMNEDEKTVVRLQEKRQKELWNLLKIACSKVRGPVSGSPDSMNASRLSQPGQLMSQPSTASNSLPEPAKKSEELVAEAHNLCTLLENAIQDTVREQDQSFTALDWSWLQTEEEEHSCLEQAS
The following applies: at 0.1 µM.

Assay [9] has as its target T3, Inhibitor of nuclear factor kappa-B kinase subunit beta (Homo sapiens). The following applies: at 1 µM.
In assay [10] the target is T4, Inhibitor of nuclear factor kappa-B kinase subunit epsilon (Homo sapiens) (UniProt Q14164).
T4 sequence (whole entry): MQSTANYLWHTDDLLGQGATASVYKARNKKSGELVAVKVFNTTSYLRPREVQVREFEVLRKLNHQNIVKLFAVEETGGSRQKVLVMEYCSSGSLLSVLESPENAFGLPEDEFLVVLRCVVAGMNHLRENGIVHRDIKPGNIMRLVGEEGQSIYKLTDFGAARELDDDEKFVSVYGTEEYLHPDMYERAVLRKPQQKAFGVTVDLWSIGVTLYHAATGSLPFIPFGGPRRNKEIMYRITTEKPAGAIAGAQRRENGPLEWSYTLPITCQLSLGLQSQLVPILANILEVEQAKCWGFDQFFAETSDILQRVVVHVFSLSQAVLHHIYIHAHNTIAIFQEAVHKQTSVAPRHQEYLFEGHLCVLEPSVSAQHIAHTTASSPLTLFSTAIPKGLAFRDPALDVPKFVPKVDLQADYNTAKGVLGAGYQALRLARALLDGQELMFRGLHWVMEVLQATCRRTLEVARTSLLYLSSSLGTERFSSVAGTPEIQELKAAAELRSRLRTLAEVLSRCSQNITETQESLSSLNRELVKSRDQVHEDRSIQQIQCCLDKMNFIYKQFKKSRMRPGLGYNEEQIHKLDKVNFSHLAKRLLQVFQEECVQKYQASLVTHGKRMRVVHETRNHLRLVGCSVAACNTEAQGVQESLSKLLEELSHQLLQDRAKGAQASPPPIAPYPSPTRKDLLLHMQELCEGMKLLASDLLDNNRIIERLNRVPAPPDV
To be noted: at 0.1 µM.

Assay [11] has as its target T4, Inhibitor of nuclear factor kappa-B kinase subunit epsilon (Homo sapiens). To be noted: at 1 µM.
Assay [12] has as its target T5, Serine/threonine-protein kinase Nek1 (Homo sapiens) (UniProt Q96PY6).
T5 sequence (whole entry): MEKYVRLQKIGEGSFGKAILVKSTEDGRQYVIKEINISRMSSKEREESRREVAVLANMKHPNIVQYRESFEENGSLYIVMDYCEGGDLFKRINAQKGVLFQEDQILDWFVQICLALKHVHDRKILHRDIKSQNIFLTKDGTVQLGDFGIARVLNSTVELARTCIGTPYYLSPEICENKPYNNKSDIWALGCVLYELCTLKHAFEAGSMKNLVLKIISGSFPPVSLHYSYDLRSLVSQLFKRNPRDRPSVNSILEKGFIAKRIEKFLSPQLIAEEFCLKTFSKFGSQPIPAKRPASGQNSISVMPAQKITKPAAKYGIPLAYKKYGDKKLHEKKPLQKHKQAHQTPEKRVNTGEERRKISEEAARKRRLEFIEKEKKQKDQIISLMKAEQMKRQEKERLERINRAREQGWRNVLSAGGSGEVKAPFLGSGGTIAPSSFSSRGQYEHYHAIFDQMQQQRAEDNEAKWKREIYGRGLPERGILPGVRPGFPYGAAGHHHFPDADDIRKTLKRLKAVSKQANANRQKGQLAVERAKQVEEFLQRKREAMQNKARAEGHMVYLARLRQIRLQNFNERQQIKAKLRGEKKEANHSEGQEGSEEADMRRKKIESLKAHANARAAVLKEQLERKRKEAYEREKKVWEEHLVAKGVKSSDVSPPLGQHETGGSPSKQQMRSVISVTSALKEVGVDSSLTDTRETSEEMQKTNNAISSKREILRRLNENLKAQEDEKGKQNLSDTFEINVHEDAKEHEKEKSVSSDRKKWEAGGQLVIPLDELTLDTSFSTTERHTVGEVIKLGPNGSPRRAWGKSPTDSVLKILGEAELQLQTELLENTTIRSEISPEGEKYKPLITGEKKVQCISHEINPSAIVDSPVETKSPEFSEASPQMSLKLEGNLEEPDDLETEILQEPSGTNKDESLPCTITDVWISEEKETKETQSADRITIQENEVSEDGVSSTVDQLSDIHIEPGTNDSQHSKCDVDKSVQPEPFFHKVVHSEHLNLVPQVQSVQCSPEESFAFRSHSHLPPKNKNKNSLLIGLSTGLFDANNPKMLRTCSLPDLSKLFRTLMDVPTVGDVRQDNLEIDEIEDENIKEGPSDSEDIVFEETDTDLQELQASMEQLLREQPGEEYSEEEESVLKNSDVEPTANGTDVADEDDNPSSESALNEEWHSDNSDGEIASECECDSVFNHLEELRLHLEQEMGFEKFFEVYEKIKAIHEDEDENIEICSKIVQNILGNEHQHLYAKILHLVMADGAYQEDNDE
The following applies: at 0.1 µM.

Assay [13] concerns the target T5, Serine/threonine-protein kinase Nek1 (Homo sapiens). The following applies: at 1 µM.
Assay [14] deals with T6, Serine/threonine-protein kinase Nek2 (Homo sapiens) (UniProt P51955).
T6 sequence (whole entry): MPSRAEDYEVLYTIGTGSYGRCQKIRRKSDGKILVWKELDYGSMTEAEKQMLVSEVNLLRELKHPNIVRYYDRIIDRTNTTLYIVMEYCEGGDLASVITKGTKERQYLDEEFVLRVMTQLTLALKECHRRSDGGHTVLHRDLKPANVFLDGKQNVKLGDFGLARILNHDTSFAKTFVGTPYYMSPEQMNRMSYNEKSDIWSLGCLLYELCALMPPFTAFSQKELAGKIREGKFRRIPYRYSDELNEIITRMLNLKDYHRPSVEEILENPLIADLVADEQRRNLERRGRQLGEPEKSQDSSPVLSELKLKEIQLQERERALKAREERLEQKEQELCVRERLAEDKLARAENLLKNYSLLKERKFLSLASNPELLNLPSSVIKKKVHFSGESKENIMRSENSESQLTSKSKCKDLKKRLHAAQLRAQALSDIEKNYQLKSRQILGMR
To be noted: at 0.1 µM.

Assay [15] deals with T6, Serine/threonine-protein kinase Nek2 (Homo sapiens). The following applies: at 1 µM.
In assay [16] the target is Serine/threonine-protein kinase Nek6 (Homo sapiens) (UniProt Q9HC98). To be noted: at 0.1 µM.
For assay [17] the target is unchanged. To be noted: at 1 µM.
Assay [18] has as its target Serine/threonine-protein kinase Nek7 (Homo sapiens) (UniProt Q8TDX7). To be noted: at 0.1 µM.
Assay [19] has the same target. The following applies: at 1 µM.
For assay [20], the target named is T7, Serine/threonine-protein kinase Nek9 (Homo sapiens) (UniProt Q8TD19).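 Further: reported value is the mean percent inhibition of NEK9.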
T7 sequence (whole entry): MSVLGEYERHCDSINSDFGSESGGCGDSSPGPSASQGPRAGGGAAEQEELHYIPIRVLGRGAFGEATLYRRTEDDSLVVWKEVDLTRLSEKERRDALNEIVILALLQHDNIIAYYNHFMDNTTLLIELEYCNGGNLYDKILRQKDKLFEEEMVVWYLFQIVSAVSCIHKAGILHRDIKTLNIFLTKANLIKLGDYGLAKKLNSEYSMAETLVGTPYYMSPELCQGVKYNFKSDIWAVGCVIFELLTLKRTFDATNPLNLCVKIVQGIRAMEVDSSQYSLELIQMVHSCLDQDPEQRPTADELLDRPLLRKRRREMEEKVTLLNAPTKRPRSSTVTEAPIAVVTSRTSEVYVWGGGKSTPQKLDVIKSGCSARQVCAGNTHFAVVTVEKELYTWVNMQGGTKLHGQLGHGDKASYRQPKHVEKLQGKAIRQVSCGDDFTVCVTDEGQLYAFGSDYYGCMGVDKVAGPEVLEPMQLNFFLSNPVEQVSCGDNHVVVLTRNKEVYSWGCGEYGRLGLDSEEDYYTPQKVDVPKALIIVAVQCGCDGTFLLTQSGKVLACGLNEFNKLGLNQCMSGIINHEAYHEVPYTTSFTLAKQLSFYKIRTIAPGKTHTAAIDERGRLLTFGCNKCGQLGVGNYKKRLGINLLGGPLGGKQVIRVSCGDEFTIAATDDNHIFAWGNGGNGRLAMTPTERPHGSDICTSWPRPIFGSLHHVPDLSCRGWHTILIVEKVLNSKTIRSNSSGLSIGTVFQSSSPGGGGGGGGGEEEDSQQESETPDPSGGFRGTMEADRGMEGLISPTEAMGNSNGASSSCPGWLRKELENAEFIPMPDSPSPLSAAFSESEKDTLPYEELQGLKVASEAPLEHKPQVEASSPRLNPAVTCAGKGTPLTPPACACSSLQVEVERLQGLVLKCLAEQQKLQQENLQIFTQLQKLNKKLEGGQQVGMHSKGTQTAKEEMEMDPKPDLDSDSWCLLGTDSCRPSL
The following applies: at 0.1 µM.

Structures are written as SMILES.

We go through 1 compound from ChEMBL document CHEMBL1961873, “Compounds: GSK PKIS; Assays: Nanosyn kinase panel” (2012).

What is called inhibition is the relative decrease from the control value, in per cent.

Chain of Serine/threonine-protein kinase Nek6 (Homo sapiens) (Q9HC98 whole entry): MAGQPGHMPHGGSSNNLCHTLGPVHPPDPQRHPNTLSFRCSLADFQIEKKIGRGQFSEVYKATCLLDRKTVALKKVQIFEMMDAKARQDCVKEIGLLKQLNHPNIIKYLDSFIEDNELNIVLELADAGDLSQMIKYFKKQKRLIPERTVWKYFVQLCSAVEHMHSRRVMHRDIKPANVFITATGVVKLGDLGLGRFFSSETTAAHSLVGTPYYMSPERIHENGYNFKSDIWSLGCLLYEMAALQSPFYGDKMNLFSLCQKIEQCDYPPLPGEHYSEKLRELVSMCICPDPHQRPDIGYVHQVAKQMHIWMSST
Chain of Casein kinase II subunit alpha (Homo sapiens) (P68400 whole entry, looked up): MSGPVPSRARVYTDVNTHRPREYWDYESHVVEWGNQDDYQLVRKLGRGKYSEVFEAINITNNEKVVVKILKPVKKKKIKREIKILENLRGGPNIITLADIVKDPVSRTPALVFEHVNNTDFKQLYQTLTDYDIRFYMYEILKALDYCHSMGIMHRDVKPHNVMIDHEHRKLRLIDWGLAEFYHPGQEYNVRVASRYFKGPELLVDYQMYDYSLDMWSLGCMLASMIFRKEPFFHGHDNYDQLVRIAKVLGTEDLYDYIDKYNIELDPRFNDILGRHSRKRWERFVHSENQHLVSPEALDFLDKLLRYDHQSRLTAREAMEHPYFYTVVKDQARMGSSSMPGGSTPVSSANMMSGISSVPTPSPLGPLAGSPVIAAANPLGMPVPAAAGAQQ
Chain of Serine/threonine-protein kinase Nek7 (Homo sapiens) (Q8TDX7 whole entry, looked up): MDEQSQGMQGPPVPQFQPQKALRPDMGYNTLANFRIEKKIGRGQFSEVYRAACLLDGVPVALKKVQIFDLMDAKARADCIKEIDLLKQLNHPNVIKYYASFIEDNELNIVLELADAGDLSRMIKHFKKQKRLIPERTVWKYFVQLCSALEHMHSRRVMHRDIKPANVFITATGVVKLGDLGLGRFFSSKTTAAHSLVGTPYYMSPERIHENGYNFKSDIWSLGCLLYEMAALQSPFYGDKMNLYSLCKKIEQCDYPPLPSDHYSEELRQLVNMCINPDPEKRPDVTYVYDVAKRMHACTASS
Chain of Sphingosine kinase 1 (Homo sapiens) (Q9NYA1 whole entry): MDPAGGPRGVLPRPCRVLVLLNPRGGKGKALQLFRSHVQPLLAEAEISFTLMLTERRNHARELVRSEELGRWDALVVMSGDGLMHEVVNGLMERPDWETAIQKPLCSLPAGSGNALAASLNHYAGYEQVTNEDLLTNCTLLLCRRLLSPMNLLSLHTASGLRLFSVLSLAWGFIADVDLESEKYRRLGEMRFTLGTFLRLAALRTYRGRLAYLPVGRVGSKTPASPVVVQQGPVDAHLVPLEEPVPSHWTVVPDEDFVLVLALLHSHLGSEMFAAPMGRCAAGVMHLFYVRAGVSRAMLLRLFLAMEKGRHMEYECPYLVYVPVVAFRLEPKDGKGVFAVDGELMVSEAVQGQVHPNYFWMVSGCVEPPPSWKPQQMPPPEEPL

For the compound `NS(=O)(=O)c1ccc(Nc2ncc(-c3ccccc3)o2)cc1`, the inhibition is 0% in assay [1]; -1.43% in assay [2]; -1.09% in [3]; 3.56% in assay [4]; 10.3% in assay [5]; 6.23% in assay [6]. The inhibition in [7] came to 15.3%; in [8], 3.35%; in assay [9] it was 11.7%; in [10] it was 4.43%; in assay [11], 5.67%; in assay [12] it was 2.41%. For the same compound, the inhibition was 5.75% in assay [13]; 4.32% in [14]; 4.17% in [15]; 2.71% in assay [16]; 1.65% in [17]; 2.06% in assay [18]. The inhibition was 2.65% in assay [19] and 3.91% in assay [20].
